{
  "source": "PubChem BioAssay AID624404",
  "about": "(Broad Institute, 2012)",
  "note": "Screen size: about 1,800 compounds; about 710 (39%) were called active. Another 28% or so got no clear call; they are omitted. The list is a sample of the results. Potency and affinity values are given separately. Unmarked numbers belong to inactive results.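 How the source made its calls: active means luciferase signal rise whose fitted curve crosses a set activity limit at or below the top valid tested dose; inconclusive means flat fit with 30 to 70% rise, or poor fit; inactive means signal falling, flat within 30%, or crossing above top dose.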",
  "data": [
    {"assay": "reporter signal increase, D54 LucT cells – cell-based, luminescence, cherry pick, counter-screen for N-linked glycosylation inhibitor project, dose response (AID 624404);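 further: 0% = median neutral control signal and 100% = twice that signal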", "conditions": "D54 LucT luciferase reporter counterscreen, 24 h; series mostly up to 19.5 µM; activity increase (luciferase signal): at the top concentration", "units": {"activity increase (luciferase signal)": "%"}, "values": [
      {"smiles": "CCOc1cc(/C=C/C(=O)c2ccc(C)cc2)ccc1OCC(=O)N(C)C", "activity increase (luciferase signal)": 47.5},
      {"smiles": "O=C(Nc1cccc(-n2cnnn2)c1)c1cc(Cl)ccc1Cl", "activity increase (luciferase signal)": 19.6},
      {"smiles": "c1ccc(CN2CCC(Nc3nc(-c4cccnc4)nc4ccccc34)CC2)cc1", "activity increase (luciferase signal)": -28.2},
      {"smiles": "CCc1ccc(N2CC(C(=O)Nc3ccccc3N3CCCC3)CC2=O)cc1", "note": "(stereo unspecified)", "activity increase (luciferase signal)": 18.3},
      {"smiles": "Cn1nc(-c2ccc(N3CCOCC3)c(NS(=O)(=O)c3ccccc3)c2)c2ccccc2c1=O", "activity increase (luciferase signal)": 31.8},
      {"smiles": "COc1ccc(N2CC(C(=O)Nc3cc(C(F)(F)F)ccc3N3CCCC3)CC2=O)c(OC)c1", "note": "(stereo unspecified)", "activity increase (luciferase signal)": 11.6},
      {"smiles": "COc1ccc2nc3n(c(=O)c2c1)-c1cc2ccccc2cc1C(=O)NC3Cc1ccccc1", "note": "(stereo unspecified)", "activity increase (luciferase signal)": -29.2},
      {"smiles": "COc1cccc(/C=N/NC(=O)c2[nH]nc3c2CCc2ccccc2-3)c1", "activity increase (luciferase signal)": 19.5},
      {"smiles": "Cc1ccc(C(c2cc(Cl)c3cccnc3c2O)N2CCN(C)CC2)cc1", "note": "(stereo unspecified)", "activity increase (luciferase signal)": -2.86},
      {"smiles": "Cc1nc2c3cc(F)ccc3n(CCN3CCCCC3)c2s1", "activity increase (luciferase signal)": 14.4},
      {"smiles": "COc1ccc(F)cc1C1=CC(=O)C[C@H](c2ccc3c(c2)OCO3)C1", "activity increase (luciferase signal)": 32.4},
      {"smiles": "CN1C/C(=C\\c2ccc(N3CCOCC3)cc2)C(=O)/C(=C/c2ccc(N3CCOCC3)cc2)C1", "activity increase (luciferase signal)": -37.8},
      {"smiles": "COc1cc(-c2nc(-c3ccccc3)c(-c3cccs3)[nH]2)cc(OC)c1O", "activity increase (luciferase signal)": 26.6},
      {"smiles": "Cc1noc(C)c1COc1ccccc1C(=O)N1CCN(c2cccc(C(F)(F)F)c2)CC1", "activity increase (luciferase signal)": 25.9},
      {"smiles": "CN(C)c1ccc(/C=C/c2cc[n+](C)c3ccccc23)cc1", "activity increase (luciferase signal)": -17.1},
      {"smiles": "COc1ccc(C2C(C(=O)Nc3cc(OC)c(OC)c(OC)c3)c3ccccc3C(=O)N2C)cc1", "note": "(stereo unspecified)", "activity increase (luciferase signal)": -0.8},
      {"smiles": "Cn1cc(/C=N/n2cnc3scc(-c4ccc(Cl)cc4)c3c2=O)c2ccccc21", "activity increase (luciferase signal)": -4.96},
      {"smiles": "Cc1[nH][nH]c(=O)c1C(c1ccc(-c2ccc(Cl)c(Cl)c2)o1)c1c(C)[nH][nH]c1=O", "activity increase (luciferase signal)": 11},
      {"smiles": "COc1cccc(OCC(O)CN2CCN(CCN3C(=O)c4cccc5cccc(c45)C3=O)CC2)c1", "note": "(stereo unspecified)", "activity increase (luciferase signal)": 1.12},
      {"smiles": "Cc1ccccc1OCC(O)CN1CCN(CCN2C(=O)c3cccc4cccc(c34)C2=O)CC1", "note": "(stereo unspecified)", "activity increase (luciferase signal)": -2.69},
      {"smiles": "CC(C)CCN(C(=O)Cc1ccc(Cl)c(Cl)c1)c1c(N)n(Cc2ccccc2)c(=O)[nH]c1=O", "activity increase (luciferase signal)": 6.92},
      {"smiles": "CCN(CC)c1ccc(/C=C/c2cccc[n+]2C)c(OC)c1", "activity increase (luciferase signal)": -53.2},
      {"smiles": "O=C(Cn1cnc2c(NCc3ccccc3)ncnc21)NCc1ccccc1", "activity increase (luciferase signal)": 38.4},
      {"smiles": "CC(=O)c1ccc(Nc2c3c(nc4ccccc24)CCCC3)cc1", "activity increase (luciferase signal)": 32.1},
      {"smiles": "COc1ccc(Nc2nc(N3CCCC3)nc3ccccc23)c(OC)c1", "activity increase (luciferase signal)": -0.901},
      {"smiles": "CCOc1ccccc1C1CC(=O)Nc2cc3c(cc21)OCO3", "note": "(stereo unspecified)", "activity increase (luciferase signal)": 35.4},
      {"smiles": "Cc1ccc(C)c(N2CCN(c3cnn(-c4nc5ccccc5s4)c(=O)c3Cl)CC2)c1", "activity increase (luciferase signal)": 36.1},
      {"smiles": "CC(C)(C)c1ccc(C(=O)O/N=C(\\N)Cc2cccs2)cc1", "activity increase (luciferase signal)": 40.3},
      {"smiles": "O=C(CCl)Nc1cn(-c2ccccc2)nc1-c1ccc(F)cc1", "activity increase (luciferase signal)": -69.3},
      {"smiles": "CC1=CC(C)[C@H](/C=N/n2c(=O)[nH]c3c([nH]c4ccc(Br)cc43)c2=O)C(C)C1", "note": "(stereo partly specified)", "activity increase (luciferase signal)": 9.8},
      {"smiles": "COc1ccc(-c2nn(C)c(=O)c3ccccc23)cc1NS(C)(=O)=O", "activity increase (luciferase signal)": 57.1},
      {"smiles": "CC=Cc1cc2c(c(=O)o1)C(=O)C(O)C(C)O2", "note": "(stereo unspecified)", "activity increase (luciferase signal)": 40.1},
      {"smiles": "Cc1ccc(OCCOC(=O)c2c(-c3ccccc3)noc2C)cc1", "activity increase (luciferase signal)": 13.6},
      {"smiles": "Cc1noc(C)c1COc1ccc(C(=O)NNC(=O)c2ccccc2F)cc1", "activity increase (luciferase signal)": 70.6},
      {"smiles": "N#CCC(CNc1ncc(C(F)(F)F)cc1Cl)OC(=O)c1ccc(Cl)cc1Cl", "note": "(stereo unspecified)", "activity increase (luciferase signal)": 13.4},
      {"smiles": "C/C(=N/NC(=O)c1cccs1)c1ccc(NC(=O)COc2ccc(Cl)cc2Cl)cc1", "activity increase (luciferase signal)": 13.5},
      {"smiles": "CCOc1ccc(Br)cc1C1=NN(C(C)=O)C(c2ccc([N+](=O)[O-])s2)O1", "note": "(stereo unspecified)", "activity increase (luciferase signal)": 30},
      {"smiles": "CN(C)S(=O)(=O)c1ccc(N2CCCC2)c(C(=O)Nc2cccc(F)c2)c1", "activity increase (luciferase signal)": 17.2},
      {"smiles": "COc1ccc(S(=O)(=O)Nc2cc3c(cc2C(C)=O)OCO3)cc1", "activity increase (luciferase signal)": 40.6},
      {"smiles": "O=C(Nc1cccc(F)c1)c1cc(S(=O)(=O)N2CCOCC2)ccc1N1CCCC1", "activity increase (luciferase signal)": 5.41},
      {"smiles": "CN(C)S(=O)(=O)c1ccc(N2CCCC2)c(C(=O)Nc2ccccc2)c1", "activity increase (luciferase signal)": 4.45},
      {"smiles": "CC1=C(n2ccnc2)CCC1=O", "activity increase (luciferase signal)": 20.5},
      {"smiles": "O=C1CC(c2ccccc2F)c2cc3c(cc2N1)CCC3", "note": "(stereo unspecified)", "activity increase (luciferase signal)": 32.1},
      {"smiles": "CC(C)(C)c1nnc2sc(SCC(=O)c3ccc4c(c3)OCCO4)nn2c1=O", "activity increase (luciferase signal)": -0.962},
      {"smiles": "CN(C)CCc1cc2c(c3c1ccc1ccccc13)OCO2", "activity increase (luciferase signal)": -9.59},
      {"smiles": "COc1ccccc1C1CC(=O)Nc2cc3c(cc21)OCCO3", "note": "(stereo unspecified)", "activity increase (luciferase signal)": 7.01},
      {"smiles": "COC(=O)c1sc(N)c(C(=O)OC)c1COC(=O)c1c(C)noc1C", "activity increase (luciferase signal)": 41.7},
      {"smiles": "Cc1[nH]c2ccc(C(=O)OC(C)C(=O)NCc3ccccc3)cc2c1C", "note": "(stereo unspecified)", "activity increase (luciferase signal)": 20.7},
      {"smiles": "COc1cccc(-c2nc(N3CCN(C)CC3)c3ccccc3n2)c1O", "activity increase (luciferase signal)": 30.5},
      {"smiles": "O=C(N/N=C/C(Br)=C/c1ccccc1)c1cc(-c2ccco2)[nH]n1", "activity increase (luciferase signal)": 31.3},
      {"smiles": "O=C(CNc1cccc2ccccc12)N/N=C/C(Br)=C/c1ccccc1", "activity increase (luciferase signal)": 33.3}
    ]}
  ]
}
